PubChem BioAssay (Tox21)
Records with an inconclusive call do not appear. Active and inactive are the calls of the source. Unless noted, calls follow the shape of the dose curve; as a rule, active = well fitted curve in the direction sought with a large enough effect in the repeat runs; inconclusive = weak or mixed curves; inactive = no such curve, though single readings can be large; an effect the other way counts as inactive or inconclusive.

Tests used:
[1] = qHTS assay to identify small molecule agonists of the peroxisome proliferator-activated receptor delta (PPARd) signaling pathway - cell viability counter screen (AID 743211); also: % is scaled to controls: 0 for no effect and ±100 for the full control effect; nearly all actives have a fitted effect of over 55% in size
Method in brief: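 Following 5 h plating at 37 C and 5% CO2, PPARd UAS-bla HEK293H cells took up test compounds for 17 h. Viability was quantified by luminescence 30 min after CellTiter-Glo addition at room temperature.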

[2] = molecular target: Peroxisome proliferator-activated receptor delta (Homo sapiens) (UniProt Q03181); assay: qHTS assay to identify small molecule agonists of the peroxisome proliferator-activated receptor delta (PPARd) signaling pathway (AID 743212; calls by dose curve;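 also: HEK293H cells with PPARd UAS beta-lactamase reporter GeneBLAzer system; % is scaled to controls: 0 for no effect and ±100 for the full control effect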)
Peroxisome proliferator-activated receptor delta (Homo sapiens), sequence (Q03181 whole entry, looked up): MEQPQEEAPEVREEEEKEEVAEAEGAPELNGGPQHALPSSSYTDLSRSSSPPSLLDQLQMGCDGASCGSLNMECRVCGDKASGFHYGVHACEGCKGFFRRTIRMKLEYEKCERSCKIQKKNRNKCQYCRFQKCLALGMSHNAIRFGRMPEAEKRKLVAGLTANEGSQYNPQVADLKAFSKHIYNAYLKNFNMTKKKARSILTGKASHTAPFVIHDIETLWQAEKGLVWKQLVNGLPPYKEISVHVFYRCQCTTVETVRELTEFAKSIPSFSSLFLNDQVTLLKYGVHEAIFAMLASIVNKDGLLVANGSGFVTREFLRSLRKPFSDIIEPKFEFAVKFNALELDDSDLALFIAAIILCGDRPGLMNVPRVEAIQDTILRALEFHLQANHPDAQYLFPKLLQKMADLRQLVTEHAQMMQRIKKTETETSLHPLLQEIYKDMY
Method in brief: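 Beta-lactamase reporter readout: a ratiometric FRET signal from the LiveBLAzer substrate after 2 h at room temperature. Compound exposure at 37 °C in PPARδ-bla HEK293H cells driven by an upstream activator sequence.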

[3] = qHTS assay to identify small molecule antagonists of the peroxisome proliferator-activated receptor delta (PPARd) signaling pathway - cell viability counter screen (AID 743213); also: % is scaled to controls: 0 for no effect and ±100 for the full control effect; nearly all actives have a fitted effect of over 50% in size
Method in brief: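 Same-well viability: cells pre-incubated 5 h, dosed with compound plus 300 nM L165041, kept 17 h at 37 C, FRET substrate 2 h RT, then CellTiter-Glo 30 min RT and luminescence.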

[4] = molecular target: Peroxisome proliferator-activated receptor delta (Homo sapiens) (UniProt Q03181); assay: qHTS assay to identify small molecule antagonists of the peroxisome proliferator-activated receptor delta (PPARd) signaling pathway (AID 743215; active = well fitted inhibition curve with a large enough effect in the signal ratio in the repeat runs, not every such curve was filed as active; the % refers to the signal ratio;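 also: cells stimulated with agonist L165041 at 300 nM final during compound exposure; series mostly up to about 62 µM; % is scaled to controls: 0 for no effect and ±100 for the full control effect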)
Method in brief: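 Here, a reporter line (HEK293H, beta-lactamase under a UAS) measures PPARd signaling. Compounds are tested against agonist L165041 at 300 nM final concentration over 17 h at 37 C, with fluorescence read after substrate.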

[5] = qHTS assay to identify small molecule agonists of the farnesoid-X-receptor (FXR) signaling pathway - cell viability counter screen (AID 743218); also: % is scaled to controls: 0 for no effect and ±100 for the full control effect; nearly all actives have a fitted effect of over 45% in size
Method in brief: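 Quantitative HTS counter screen measuring ATP-based viability via CellTiter-Glo luminescence in HEK 293T cells carrying a UAS-driven beta-lactamase reporter, after 16 h compound exposure at 37 C.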

[6] = qHTS assay to identify small molecule antagonists of the farnesoid-X-receptor (FXR) signaling pathway - cell viability counter screen (AID 743221; active = well fitted cell-killing curve with a large enough effect in the repeat runs, not every such curve was filed as active; also: % is scaled to controls: 0 for no effect and ±100 for the full control effect; nearly all actives have a fitted effect of over 50% in size)
Method in brief: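 Compound effects on cell number were measured as CellTiter-Glo luminescence in HEK 293T cells expressing FXR-UAS-bla, after 16 h at 37 C with 50 uM CDCA (final).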

[7] = molecular target: Vitamin D3 receptor (Homo sapiens) (UniProt P11473); assay: qHTS assay to identify small molecule agonists of the vitamin D receptor (VDR) signaling pathway (AID 743222; calls by dose curve; also: % is scaled to controls: 0 for no effect and ±100 for the full control effect)
Vitamin D3 receptor (Homo sapiens), sequence (P11473 whole entry, looked up): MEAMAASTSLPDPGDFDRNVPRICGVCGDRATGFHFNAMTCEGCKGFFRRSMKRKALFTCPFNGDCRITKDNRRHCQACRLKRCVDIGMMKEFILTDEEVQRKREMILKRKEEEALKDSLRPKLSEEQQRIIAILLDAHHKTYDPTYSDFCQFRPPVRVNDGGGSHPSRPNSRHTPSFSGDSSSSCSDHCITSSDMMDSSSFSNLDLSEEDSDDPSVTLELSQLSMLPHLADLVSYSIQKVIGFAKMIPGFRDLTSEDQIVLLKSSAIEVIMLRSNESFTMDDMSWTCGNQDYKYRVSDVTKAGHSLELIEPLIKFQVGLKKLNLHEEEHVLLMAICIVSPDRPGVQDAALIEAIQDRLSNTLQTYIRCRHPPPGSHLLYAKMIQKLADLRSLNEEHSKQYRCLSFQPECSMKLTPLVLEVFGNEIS
Method in brief: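 Tox21 cell reporter format: VDR-bla line, 16 h compound exposure in 5% CO2 at 37C, then fluorescence intensity after 2 h with LiveBLAzer B/G FRET substrate.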

[8] = molecular target: Vitamin D3 receptor (Homo sapiens) (UniProt P11473); assay: qHTS assay to identify small molecule antagonists of the vitamin D receptor (VDR) signaling pathway (AID 743223; active = well fitted inhibition curve with a large enough effect in the signal ratio in the repeat runs, not every such curve was filed as active; the % refers to the signal ratio; also: % is scaled to controls: 0 for no effect and ±100 for the full control effect)
Method in brief: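 Beta-lactamase activity in VDR-bla cells is measured by FRET substrate fluorescence (2 h, room temperature) after cells spend 16 h at 37C with test compound and 3 nM final 1alpha,25-dihydroxyvitamin D3.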

[9] = qHTS assay to identify small molecule agonists of the vitamin D receptor (VDR) signaling pathway - cell viability counter screen (AID 743224); also: series mostly up to about 63 µM; % is scaled to controls: 0 for no effect and ±100 for the full control effect; nearly all actives have a fitted effect of over 50% in size
Method in brief: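 CellTiter-Glo viability readout on VDR-bla cells, measured after 16 h of compound treatment at 37C in the same wells.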

[10] = qHTS assay to identify small molecule antagonists of the vitamin D receptor (VDR) signaling pathway - cell viability counter screen (AID 743225); also: % is scaled to controls: 0 for no effect and ±100 for the full control effect; nearly all actives have a fitted effect of over 50% in size
Method in brief: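 In this counter screen, VDR-bla HEK 293T cells receive test compound plus 3 nM final calcitriol for 16 h at 37C. Room-temperature steps of 2 h with the beta-lactamase substrate, then 30 min with CellTiter-Glo, precede the luminescence read.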

[11] = qHTS assay to identify small molecule agonists of the NFkB signaling pathway (AID 1159509; active = well fitted curve in the direction sought with a large enough effect in the signal ratio in the repeat runs, not every such curve was filed as active; the % refers to the signal ratio)
Method in brief: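 Agonist activity was read as beta-lactamase-driven FRET change (460 and 530 nm emission, 405 nm excitation) following 1.5 hr substrate loading at room temperature. Beforehand, ME-180 NFkB-bla reporter cells were treated with compounds for 5 hr at 37 C.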

[12] = qHTS assay to identify small molecule agonists of the NFkB signaling pathway - cell viability counter screen (AID 1159515; calls by dose curve; also: series mostly up to about 61 µM; % is scaled to controls: 0 for no effect and ±100 for the full control effect; nearly all actives have a fitted effect of over 55% in size)
Method in brief: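 Tox21 library compounds were tested for cytotoxicity against NFkB-bla ME-180 cells during a 5 hr exposure at 37 C. CellTiter-Glo luminescence served as the viability read-out.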

[13] = qHTS assay to identify small molecule agonists of the endoplasmic reticulum stress response signaling pathway (AID 1159516; active = well fitted activation curve with a large enough effect in the signal ratio in the repeat runs, not every such curve was filed as active; the % refers to the signal ratio; also: % is scaled to controls: 0 for no effect and ±100 for the full control effect)
Method in brief: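 Fluorescence at 460 and 530 nm (405 nm excitation) reports beta-lactamase from an ER stress response element in HeLa cells treated 5 hr at 37 C.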

[14] = qHTS assay to identify small molecule agonists of the endoplasmic reticulum stress response signaling pathway - cell viability counter screen (AID 1159517; calls by dose curve)
Method in brief: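 ESRE-bla HeLa cells (1,500/well) were plated overnight at 37 C and exposed to compounds for 5 hr. After the 2 hr beta-lactamase substrate read, CellTiter-Glo went into the same wells, and luminescence was read after 30 min at room temperature.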

[15] = qHTS assay to identify small molecule antagonists of the retinoid-related orphan receptor gamma (ROR-gamma) signaling pathway - cell viability counter screen (AID 1159520)
Method in brief: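 Cytotoxicity was read from cellular ATP (CellTiter-Glo luminescence) after 16 hr at 37 C with 1 uM doxycycline induction. The inducer was added 2 hr after compound transfer to Tet-on ROR gamma CHO cells.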

[16] = molecular target: Nuclear receptor ROR-gamma (Homo sapiens) (UniProt P51449); assay: qHTS assay to identify small molecule antagonists of the retinoid-related orphan receptor gamma (ROR-gamma) signaling pathway (AID 1159521)
Method in brief: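 Screening format: cell-based luciferase reporter in CHO cells with doxycycline-inducible RORγ. Compound pre-exposure lasts 2 h, doxycycline is 1 uM final, induction runs 16 h at 37 C, and ONE-Glo luminescence is read.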

[17] = qHTS assay to identify small molecule agonists of the AP-1 signaling pathway - cell viability counter screen (AID 1159525; calls by dose curve; also: nearly all actives have a fitted effect of over 55% in size)
Method in brief: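 Intracellular ATP by Cell Titer Glo luminescence (30 min, RT) in the same ME-180 AP-1-bla wells after the 5 h compound exposure at 37 °C. Normalised to tetra n-octyl ammonium bromide and DMSO controls.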

[18] = qHTS assay to identify small molecule agonists of the AP-1 signaling pathway (AID 1159526; calls by dose curve; also: % is scaled to controls: 0 for no effect and ±100 for the full control effect)
[19] = molecular target: Bile acid receptor (Homo sapiens) (UniProt Q96RI1); assay: qHTS assay to identify small molecule antagonists of the farnesoid-X-receptor (FXR) signaling pathway (AID 743217; active = well fitted inhibition curve with a large enough effect in the signal ratio in the repeat runs, not every such curve was filed as active; the % refers to the signal ratio; also: % is scaled to controls: 0 for no effect and ±100 for the full control effect)
Bile acid receptor (Homo sapiens), sequence (Q96RI1 whole entry, looked up): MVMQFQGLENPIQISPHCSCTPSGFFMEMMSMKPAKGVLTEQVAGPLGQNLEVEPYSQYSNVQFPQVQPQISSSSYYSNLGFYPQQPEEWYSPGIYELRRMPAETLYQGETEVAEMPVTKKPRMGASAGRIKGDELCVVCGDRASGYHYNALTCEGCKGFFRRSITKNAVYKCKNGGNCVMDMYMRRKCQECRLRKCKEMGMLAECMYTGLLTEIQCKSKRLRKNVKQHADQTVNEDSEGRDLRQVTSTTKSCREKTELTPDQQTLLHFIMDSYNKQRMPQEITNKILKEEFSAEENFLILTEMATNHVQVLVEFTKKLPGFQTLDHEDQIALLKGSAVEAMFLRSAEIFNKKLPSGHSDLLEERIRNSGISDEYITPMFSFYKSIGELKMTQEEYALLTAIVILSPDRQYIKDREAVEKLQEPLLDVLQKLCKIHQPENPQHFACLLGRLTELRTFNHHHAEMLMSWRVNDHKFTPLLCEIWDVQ
Method in brief: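 Test compounds are pin-transferred onto FXR-bla HEK 293T cells, then chenodeoxycholic acid is added at 50 uM final. After 16 h at 37 °C, LiveBLAzer B/G substrate is applied for 2 h at room temperature and fluorescence read.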

[20] = molecular target: Bile acid receptor (Homo sapiens) (UniProt Q96RI1); assay: qHTS assay to identify small molecule agonists of the farnesoid-X-receptor (FXR) signaling pathway (AID 743220; active = well fitted activation curve with a large enough effect in the signal ratio in the repeat runs, not every such curve was filed as active; the % refers to the signal ratio; also: % is scaled to controls: 0 for no effect and ±100 for the full control effect)
Method in brief: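 FXR-UAS-bla HEK 293T cells carrying a UAS-driven beta-lactamase reporter were plated for 5 h at 37C/5% CO2, then exposed to DMSO-dissolved Tox21 10K compounds for 16 h at 37C. A LiveBLAzer B/G FRET substrate was loaded for 2 h at room temperature before fluorescence reading.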

CN(C)C(=O)Nc1ccccc1
inactive: Potency [1] | outcome [2] | Potency [3] | outcome [4] | outcome [5] | Potency [6] | outcome [7] | outcome [8] | outcome [9] | outcome [10] | outcome [11] | outcome [12] | outcome [13] | outcome [14] | Potency [15] | Potency [16] | outcome [17] | Potency [18]

CCn1cc(C(=O)O)c(=O)c2cc(F)c(N3CCN(C)CC3)cc21
inactive: Potency [1] | outcome [2] | Potency [3] | outcome [4] | outcome [5] | Potency [6] | outcome [11] | outcome [12] | outcome [13] | outcome [14] | activity, negative = cytotoxicity [15] 0.209% [at 19 µM] | activity change, negative = inhibition [16] -0.847% [at 19 µM] | viability change, negative = cytotoxic [17] 2.53% [at 15.8 µM] | activation [18] 0.51% [at 15.8 µM]

COc1cccc(Br)c1
inactive: Potency [1] | outcome [2] | Potency [3] | outcome [4] | outcome [5] | Potency [6] | outcome [7] | outcome [9] | outcome [11] | outcome [12] | outcome [13] | outcome [14] | Potency [15] | Potency [16] | outcome [17] | Potency [18]

N#CCc1ccccc1[N+](=O)[O-]
inactive: Potency [1] | outcome [2] | Potency [3] | outcome [4] | outcome [19] | outcome [20] | Potency [6] | outcome [7] | outcome [8] | outcome [9] | outcome [10] | outcome [11] | outcome [12] | outcome [13] | outcome [14] | Potency [15] | Potency [16] | outcome [17] | Potency [18]

CC1(C)SC(C)(C)SC(C)(C)S1
inactive: Potency [1] | outcome [2] | Potency [3] | outcome [4] | outcome [19] | outcome [5] | outcome [20] | Potency [6] | outcome [7] | outcome [9] | outcome [11] | outcome [12] | outcome [13] | outcome [14] | Potency [15] | Potency [16] | outcome [17] | Potency [18]

Cc1onc(-c2ccccc2)c1-c1ccc(S(N)(=O)=O)cc1
inactive: Potency [1] | outcome [2] | Potency [3] | outcome [4] | outcome [5] | Potency [6] | outcome [7] | outcome [8] | outcome [10] | outcome [11] | outcome [12] | outcome [13] | outcome [14] | Potency [15] | Potency [16] | outcome [17] | Potency [18]

O=[N+]([O-])c1ccc(Oc2ccc([N+](=O)[O-])cc2)cc1
inactive: Potency [1] | outcome [2] | Potency [3] | outcome [4] | outcome [19] | Potency [6] | outcome [7] | outcome [8] | outcome [9] | outcome [11] | outcome [12] | outcome [13] | outcome [14] | Potency [15] | Potency [16] | outcome [17] | Potency [18]

COc1ccc(COC=O)cc1
inactive: Potency [1] | outcome [2] | Potency [3] | outcome [4] | outcome [19] | outcome [5] | outcome [20] | Potency [6] | outcome [9] | outcome [10] | outcome [11] | outcome [12] | outcome [13] | outcome [14] | Potency [15] | Potency [16] | outcome [17] | Potency [18]

CCCCCCCCCCCCCCC
inactive: Potency [1] | outcome [2] | Potency [3] | outcome [4] | outcome [5] | Potency [6] | outcome [7] | outcome [9] | outcome [10] | outcome [11] | outcome [12] | outcome [13] | outcome [14] | Potency [15] | Potency [16] | outcome [17] | Potency [18]

COC(C(=O)O)c1ccccc1 (stereo not drawn)
inactive: Potency [1] | outcome [2] | Potency [3] | outcome [4] | outcome [19] | outcome [20] | Potency [6] | outcome [7] | outcome [8] | outcome [9] | outcome [10] | outcome [11] | outcome [12] | outcome [13] | outcome [14] | Potency [15] | Potency [16] | outcome [17] | Potency [18]

O=Cc1ccccc1[N+](=O)[O-]
inactive: Potency [1] | outcome [2] | Potency [3] | outcome [4] | outcome [5] | Potency [6] | outcome [7] | outcome [8] | outcome [9] | outcome [10] | outcome [11] | outcome [12] | outcome [13] | outcome [14] | Potency [15] | Potency [16] | outcome [17] | Potency [18]

COc1ccc2cc(C=O)ccc2c1
inactive: Potency [1] | outcome [2] | Potency [3] | outcome [4] | outcome [5] | Potency [6] | outcome [7] | outcome [8] | outcome [9] | outcome [10] | outcome [11] | outcome [12] | outcome [13] | outcome [14] | Potency [15] | Potency [16] | outcome [17] | Potency [18]

CC(C)[C@H](N)C(=O)OCCOCn1cnc2c(=O)[nH]c(N)nc21
inactive: Potency [1] | outcome [2] | Potency [3] | outcome [4] | outcome [19] | Potency [6] | outcome [9] | outcome [10] | outcome [11] | outcome [12] | outcome [13] | outcome [14] | Potency [15] | Potency [16] | outcome [17] | Potency [18]

CC(C)CCCC(C)NCCC(C)C (stereo not drawn)
inactive: Potency [1] | outcome [2] | Potency [3] | outcome [4] | outcome [5] | Potency [6] | outcome [7] | outcome [8] | outcome [9] | outcome [10] | outcome [11] | outcome [12] | outcome [13] | outcome [14] | Potency [15] | Potency [16] | outcome [17] | Potency [18]

CCC(=O)c1cccc(Cl)c1
inactive: Potency [1] | outcome [2] | Potency [3] | outcome [4] | outcome [5] | Potency [6] | outcome [7] | outcome [8] | outcome [9] | outcome [10] | outcome [11] | outcome [12] | outcome [13] | outcome [14] | Potency [15] | Potency [16] | outcome [17] | Potency [18]

COCCOC(=O)CC#N
inactive: Potency [1] | outcome [2] | Potency [3] | outcome [4] | outcome [5] | Potency [6] | outcome [7] | outcome [9] | outcome [10] | outcome [11] | outcome [12] | outcome [13] | outcome [14] | Potency [15] | Potency [16] | outcome [17] | Potency [18]
